Bioassay records deposited in PubChem BioAssay by several laboratories.
KKLEB tox – cytotoxicity in KKLEB CF airway cells, primary screen, cytotoxicity control for CF NF-kB inhibitor project, cell-based, uHTS, fluorescence assay plates | KKLEB CF airway cells viability, ATPlite luminescence, overnight; active compounds read low; cells stimulated with P. aeruginosa culture filtrate | activity change (cytotoxicity), % at 5 µM | 0.36% of 360,000 active | AID 602141, 2011;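 active = corrected activity change at or below -50% at 5 µM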
Shn3 inh set2 – reduction of Shn3 3'UTR firefly luciferase signal, primary screen, Schnurri-3 inhibitor project, cell-based, Clone20 osteoblasts, set 2; Clone20 osteoblast Shn3 3'UTR firefly luciferase, 24 h; 0.52% of 360,000 active; inhibition, % at 12.5 µM; AID 588674, 2011;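 active = mean inhibition of at least 75% with every replicate also reaching 75%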;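 also: 0% = median of neutral control wells and 100% = pilot-screen positive control compound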
HIF-2a block – HIF-2a reporter inhibitors, primary screen, luminescence, 786-0 RCC cells; 786-0 RCC cells HIF-2a reporter, luciferase luminescence, overnight; inhibition, % at 18.8 µM; 0.72% of 360,000 active; AID 624352, 2012;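 active = inhibition of the luminescence signal of 40% or more relative to plate controls, in a single-dose primary screen at 18.75 µM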
Peg3 prom inh – Peg3 promoter-driven luciferase inhibitors, primary screen, cell-based, HeLa, luciferase luminescence | HeLa PEG-Prom luciferase reporter, overnight | inhibition, % at 20 µM | 1.7% of 360,000 active;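 active = inhibition of at least 50% at 20 µM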
CF NFkB inh – inhibitors of PAF-induced NF-kB signaling, primary screen, cell-based, GFP fluorescence, uHTS | AID 588850, 2011 | inhibition, % at 5 µM | 0.86% of 360,000 active | KKLEB NF-kB-GFP reporter, GFP fluorescence overnight;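 active = at least 50% inhibition at 5 µM, scaled per plate between neutral and stimulator controls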;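 also: PAF is a Pseudomonas aeruginosa culture filtrate used as stimulus; plate controls were PAF-stimulated DMSO wells for no effect and unstimulated DMSO wells for full effect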
Mdm2-MdmX confirm – retested Mdm2-MdmX interaction blockers, confirmation, cell-based, luminescence, single concentration, set 2; shares compounds with HIF-2a block; inhibition, % at 8 µM; AID 504601, 2011; 99% of 740 active; SaOS-2 split-luciferase Mdm2/MdmX complementation;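 active = mean inhibition of the luminescence signal across two replicates at or above 26 percent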
Target sequence (O15151 whole entry, looked up): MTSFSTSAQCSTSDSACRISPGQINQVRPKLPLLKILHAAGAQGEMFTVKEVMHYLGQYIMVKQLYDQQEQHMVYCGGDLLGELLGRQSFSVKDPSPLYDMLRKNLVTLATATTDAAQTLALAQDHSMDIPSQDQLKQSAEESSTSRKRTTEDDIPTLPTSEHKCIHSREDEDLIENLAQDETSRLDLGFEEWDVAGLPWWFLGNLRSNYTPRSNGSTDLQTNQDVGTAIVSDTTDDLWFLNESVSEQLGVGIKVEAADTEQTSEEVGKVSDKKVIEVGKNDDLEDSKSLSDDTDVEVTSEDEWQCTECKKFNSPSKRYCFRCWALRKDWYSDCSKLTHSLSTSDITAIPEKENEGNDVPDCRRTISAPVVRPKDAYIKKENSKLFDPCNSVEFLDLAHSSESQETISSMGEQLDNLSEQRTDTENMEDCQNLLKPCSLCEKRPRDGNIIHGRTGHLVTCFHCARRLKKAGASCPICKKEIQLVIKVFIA
Target sequence (Q00987 whole entry, looked up): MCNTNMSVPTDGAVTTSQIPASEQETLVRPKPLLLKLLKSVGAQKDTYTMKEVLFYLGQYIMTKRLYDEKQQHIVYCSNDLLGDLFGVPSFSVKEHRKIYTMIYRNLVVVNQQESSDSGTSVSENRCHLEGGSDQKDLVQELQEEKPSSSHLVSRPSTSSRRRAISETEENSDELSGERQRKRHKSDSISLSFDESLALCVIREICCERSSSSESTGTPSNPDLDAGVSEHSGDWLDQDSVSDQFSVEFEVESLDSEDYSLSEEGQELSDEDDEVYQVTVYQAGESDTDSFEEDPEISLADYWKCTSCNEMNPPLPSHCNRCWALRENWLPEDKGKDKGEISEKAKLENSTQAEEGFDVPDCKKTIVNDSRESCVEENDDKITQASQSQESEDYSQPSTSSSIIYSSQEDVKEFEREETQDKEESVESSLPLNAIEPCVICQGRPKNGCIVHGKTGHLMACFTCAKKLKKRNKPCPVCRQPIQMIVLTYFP
HIF-2a conf – HIF-2a reporter inhibitor retest, confirmation, luminescence, 786-0 RCC cells. HIF-2a luciferase reporter luminescence, overnight. AID 651580, 2012. shares compounds with HIF-2a block. inhibition, % at 18.8 µM. 56% of 1,800 active;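 active = mean inhibition across four replicates of at least 40 percent at the single tested concentration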
HIF-1a cs – HIF-1a luciferase reporter signal reduction – MiaPaCa-2 cells, single concentration, counter-screen for HIF-2a inhibitor project, confirmation. 72% of 1,800 active. shares compounds with HIF-2a block. MiaPaCa-2 HIF-1a luciferase reporter, desferoxamine, overnight. inhibition, % at 18.8 µM;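 active = mean inhibition of the reporter signal across four replicates at the single tested dose of 50% or more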
* marks the source's active call; other numbers are inactive results. In the library only some 2.6% were active in any assay of this set; here they are far more common.

What do the screens show for `CC(C)(C)c1ccc(Oc2ccc(NC(=O)c3ccco3)cn2)cc1`?
KKLEB tox: -12; Shn3 inh set2: 76; HIF-2a block: 75*; Peg3 prom inh: 7; CF NFkB inh: 1; HIF-2a conf: 26; HIF-1a cs: 40

How did O=C(N/N=C/c1ccc([N+](=O)[O-])s1)c1cccc(Br)c1 do in these assays?
KKLEB tox: -1; Shn3 inh set2: 29; HIF-2a block: 12; Peg3 prom inh: 40; CF NFkB inh: -5; Mdm2-MdmX confirm: 63*

Results for CCCCCCCCCC(=O)OCC(O)CO (stereo unspecified) ?
KKLEB tox: 23; Shn3 inh set2: -20; HIF-2a block: -3; Peg3 prom inh: 7; CF NFkB inh: -5

How did Cc1ccc(NC(=O)c2nc(S(=O)(=O)Cc3ccccc3C)ncc2Cl)cc1C do in these assays?
KKLEB tox: -98*; Shn3 inh set2: 96*; HIF-2a block: 93*; Peg3 prom inh: 108*; CF NFkB inh: 99*; Mdm2-MdmX confirm: 103*

Results for COc1cc(OC)cc(C2=Cc3ccccc3C(CC(C)=O)N2c2ccc(-c3cccs3)cc2)c1 (stereo unspecified) ?
HIF-2a block: -14

Results for Nc1nc2ccc(Oc3ccccc3)cc2s1 ?
KKLEB tox: -9; Shn3 inh set2: -35; HIF-2a block: -206; Peg3 prom inh: -233; CF NFkB inh: 19

What do the screens show for `Cc1scc(C(=O)N/N=C/c2ccco2)c1C`?
KKLEB tox: 5; Shn3 inh set2: -57; HIF-2a block: -139; Peg3 prom inh: -156; CF NFkB inh: -3

How did COc1ccc(C(NC(=O)c2c(F)c(F)c(F)c(F)c2F)c2ccccc2)cc1 (stereo unspecified) do in these assays?
KKLEB tox: -12; Shn3 inh set2: 41; HIF-2a block: 83*; Peg3 prom inh: 93*; CF NFkB inh: -14; HIF-2a conf: 57*; HIF-1a cs: 100*

How did COc1ccccc1NC(=O)c1nc(S(=O)(=O)Cc2ccccc2)ncc1Cl do in these assays?
KKLEB tox: -85*; Shn3 inh set2: 99*; HIF-2a block: 89*; Peg3 prom inh: 105*; CF NFkB inh: 83*; Mdm2-MdmX confirm: 101*; HIF-2a conf: 83*; HIF-1a cs: 104*

Results for Cc1ccc(-c2nc(-c3ccccc3)no2)cc1 ?
KKLEB tox: 6; Shn3 inh set2: 24; HIF-2a block: -111; Peg3 prom inh: -226; CF NFkB inh: -25

Results for Clc1nc2c(-c3ccccc3)nnn2c2ccccc12 ?
KKLEB tox: 1; HIF-2a block: -63; Peg3 prom inh: 103*; CF NFkB inh: 42; Mdm2-MdmX confirm: 103*

Results for COc1ccc(C=C(C(=O)c2ccccc2)C(=O)c2ccccc2)cc1 ?
KKLEB tox: -8; Shn3 inh set2: -39; HIF-2a block: -105; Peg3 prom inh: -319; CF NFkB inh: 11

What do the screens show for `CC(C)c1nnc(NC(=O)c2nc(S(=O)(=O)Cc3ccccc3)ncc2Cl)s1`?
KKLEB tox: -87*; Shn3 inh set2: 94*; HIF-2a block: 92*; Peg3 prom inh: 105*; CF NFkB inh: 100*; Mdm2-MdmX confirm: 102*

Results for O=[N+]([O-])c1ccc(Oc2cccc(Br)c2)c2ccncc12 ?
KKLEB tox: -23; Shn3 inh set2: -13; HIF-2a block: 45*; Peg3 prom inh: 36; CF NFkB inh: 32; HIF-2a conf: 29; HIF-1a cs: 77*

What do the screens show for `O=C1CC(c2ccc(O)c(O)c2)Oc2cc(O)cc(O)c21` (stereo unspecified)?
KKLEB tox: -8; Shn3 inh set2: 8; HIF-2a block: -43; Peg3 prom inh: -19; CF NFkB inh: 18

What do the screens show for `CC(C)(C)c1cc(C(c2cccnc2)N2CCN(CCO)CC2)cc(C(C)(C)C)c1O` (stereo unspecified)?
KKLEB tox: -7; Shn3 inh set2: 97*; HIF-2a block: 89*; Peg3 prom inh: 104*; CF NFkB inh: 28; Mdm2-MdmX confirm: 103*; HIF-2a conf: 80*; HIF-1a cs: 75*

Results for COc1cc(/C=C/C(C)=O)cc(OC)c1OC ?
KKLEB tox: 10; Shn3 inh set2: -38; HIF-2a block: 8; Peg3 prom inh: -1; CF NFkB inh: -6

How did COc1cccc(-c2nnc(SCc3ccc(C#N)cc3)n2Cc2ccco2)c1 do in these assays?
KKLEB tox: -7; Shn3 inh set2: 13; HIF-2a block: 44*; Peg3 prom inh: 27; CF NFkB inh: -3; HIF-2a conf: 31; HIF-1a cs: 41

How did Cc1ccc2c(c1)c1c3n2CCN(CC(N)=O)C3CCC1 (stereo unspecified) do in these assays?
KKLEB tox: 0; Shn3 inh set2: -7; HIF-2a block: -72; Peg3 prom inh: 42; CF NFkB inh: 22

Results for CC(=O)n1cc(N(C(=O)CCl)c2ccc(Cl)cc2)c2ccccc21 ?
KKLEB tox: -94*; Shn3 inh set2: 57; HIF-2a block: 83*; Peg3 prom inh: 108*; CF NFkB inh: 98*; HIF-2a conf: 98*; HIF-1a cs: 108*

Results for O=C(Nc1cccc(S(=O)(=O)N2CCCCC2)c1)c1ccccc1NS(=O)(=O)c1ccc(F)cc1 ?
KKLEB tox: -19; Shn3 inh set2: 21; HIF-2a block: 4; Peg3 prom inh: 37; CF NFkB inh: 44

What do the screens show for `CC(C)(C)c1ccc(-c2noc(CCC(=O)NCC3CCCO3)n2)cc1` (stereo unspecified)?
KKLEB tox: -11; Shn3 inh set2: 59; HIF-2a block: 80*; Peg3 prom inh: -151; CF NFkB inh: 7; HIF-2a conf: 95*; HIF-1a cs: -80

How did COC(=O)COc1ccc(/C=N/NC(=O)c2ccc(N(Cc3ccccc3)S(C)(=O)=O)cc2)cc1 do in these assays?
KKLEB tox: -10; Shn3 inh set2: 15; HIF-2a block: 64*; Peg3 prom inh: 4; CF NFkB inh: -4; HIF-2a conf: 19; HIF-1a cs: -3
